Assay results reported in a collection of fitness landscapes (doi:10.1016/j.celrep.2020.107928).
Over roughly 81,000 sequences, “one-hybrid fitness for binding NBS DNA” has its median near -0.1; the highest 2% begin near 0.36. Only a selection was taken, and the highest values are over-represented in it overall.

B1: Caulobacter ParB omega fusion; a variant is named by its letters at X, in order, B8GW30 (parent)
chain: MESVVVGEPGMSEGRRGLGRGLSALLGEVDAAPAQAPGEQLGGSREAPIEILQRNPDQPRRTFREEDLEDLSNSIREKGVLQPILVRPSPDTAGEYQIVAGERAWRAAQRAGLKTVPIMVRELDDLAVLEIGIIENVQRADLNVLEEALSYKVLMEKFERTQENIAQTIGKSXSHVANXMRLLXLPDEVQSYLVSGELTAXHARAIAAAADPVALAKQIIEGGLSVRETEALARKAPNLSAGKSKGGRPPRVKDTDTQALESDLSSVLGLDVSIDHRGSTGTLTITYATLEQLDDLCNRLTRGI

Variants of: B1
Test: one-hybrid fitness for binding NBS DNA (the Noc-binding site; scaled: cognate 1, non-cognate 0); higher = stronger binding
Conditions: with NBS DNA site
Method in brief: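 The reporter was HIS3, with the binding site 19 bp from the promoter, in E. coli USO used for bacterial one-hybrid selection of Caulobacter ParB libraries with four specificity codons randomised. Growth was on M9 lacking histidine, with 0.1 mM IPTG and 5 mM 3-AT, for 48 hours at 37°C. Illumina sequencing covered plasmids before and after selection; three replicate libraries were pooled and variants with under 10 reads dropped. A fitness score is the log change in variant-to-wild-type read ratio, rescaled to the cognate and non-cognate references.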

one-hybrid fitness for binding NBS DNA, 0.348:
RMFR

one-hybrid fitness for binding NBS DNA, 0.487:
QCLT

one-hybrid fitness for binding NBS DNA, 0.367:
RYKC

one-hybrid fitness for binding NBS DNA, 0.471:
QHYR

one-hybrid fitness for binding NBS DNA, 0.289:
RMWR

one-hybrid fitness for binding NBS DNA, 0.46:
RMAR

one-hybrid fitness for binding NBS DNA, 0.255:
GTKR

one-hybrid fitness for binding NBS DNA, 0.295:
QMET

one-hybrid fitness for binding NBS DNA, 0.603:
QTTT

one-hybrid fitness for binding NBS DNA, 0.353:
QSSS

one-hybrid fitness for binding NBS DNA, 0.565:
KRFT

one-hybrid fitness for binding NBS DNA, 0.207:
KCNT

one-hybrid fitness for binding NBS DNA, 0.505:
QSRY
QMAT

one-hybrid fitness for binding NBS DNA, 0.436:
QMYT

one-hybrid fitness for binding NBS DNA, 0.421:
KRDT

one-hybrid fitness for binding NBS DNA, 0.334:
QHRN

one-hybrid fitness for binding NBS DNA, 0.458:
QCTS

one-hybrid fitness for binding NBS DNA, 0.607:
RRKI

one-hybrid fitness for binding NBS DNA, 0.431:
RMLR

one-hybrid fitness for binding NBS DNA, 0.218:
RYKN

one-hybrid fitness for binding NBS DNA, 0.339:
QMCT

one-hybrid fitness for binding NBS DNA, 0.546:
QHGR

one-hybrid fitness for binding NBS DNA, 0.275:
QCYY

one-hybrid fitness for binding NBS DNA, 0.479:
RMGR

one-hybrid fitness for binding NBS DNA, 0.52:
QMNT

one-hybrid fitness for binding NBS DNA, 0.447:
QMGT

one-hybrid fitness for binding NBS DNA, 0.412:
QHTT

one-hybrid fitness for binding NBS DNA, 0.499:
QARY

one-hybrid fitness for binding NBS DNA, 0.352:
QHIR

one-hybrid fitness for binding NBS DNA, ≤ 0.2:
AFTK
SQEG
CATP
LHPG
CDGK
SSSM
GDDT
QKFF
QKAG
QKAC
SHPD
QKML
HTHP
RGSE
SGGC
TILG
LRDT
RTGI
RYYC
RYKD
RYVC
RYVH
RYKP
KHNS
NLKT
YEHY
ADVD
SIIV
DVHC
VIQR
YNMS
QLDY
QKYY
QPRY
QKDY
QTWY
QLYY
GQTS
PQAC
GTQM
HAAV
KEKL
GHAV
VLHR
PYWE
HKSN
MTAW
VLNA
TGSV
QADY
QAAY
QIYY
QAFN
QMDY
QIHY
QAYY
QMYY
WTQT
RKML
FQSI
MFAL
SWRR
QHDY
QHYY
QSDY
QSYY
YIRY
NRNT
NRDT
DRDT
MDAV
TRPC
QMTH
QMTD
QHTN
QHTP
QKTD
QPTS
QKTN
IAMY
QCIF
PRQG
VKPT
YCVL
DHNQ
SNYG
PCIT
NGMR
RLHW
LRLN
RGQR
QHHN
QHGN
QHGD
QHHQ
IYTG
QEPT
QKVW
HKNP
NTTN
VWNG
CAIM
PVVW
YKVT
VSTT
QLTP
QSTN
QPTT
QMTL
QMTQ
QSTH
LYGT
ACDR
DHGS
GRAP
MVHG
SQHN
QTTG
QKTM
QKTP
QATH
DRTT
QATD
QNTT
ERNT
SKLS
CYAV
RIEC
GTHW
QHTM
QHTY
KWAC
TYFR
RRVI
RCKI
RREI
RRYI
VLSD
DRYG
SACR
CRNI
ARTS
NRFT
DRFT
KRAH
KCAT
ERLC
DGPR
QTLK
QMHQ
QMHG
DMRT
KGMW
IVAT
PGEM
MPVM
GHRC
NPHC
QMND
QPLT
QMAG
QMSF
QMSG
QMAF
CHMT
EHDV
SSEQ
RILE
RWLC
ADHS
SITC
TCAG
QMLN
QMIN
QMGL
QMGM
QMQF
QMLP
HGKF
ARGT
PESN
MRTC
LKVF
YDRK
EANW
QHSH
QTSP
QPSS
QMSH
QHSP
QMSP
NGMI
PSRF
GSQF
RLMM
HSIS
RMSP
RMQG
RMRP
RMQF
RMPR
RMSN
RYMW
MSPG
AAPF
KVSV
SDKS
WSYG
SPGT
PNYD
KQNC
VKNL
FTGV
QSPF
TTVG
GWPD
RMGH
RMHF
RMGN
RMLN
RMHM
RMAD

one-hybrid fitness for binding NBS DNA, 0.486:
QCTT

one-hybrid fitness for binding NBS DNA, 0.617:
KRNT

one-hybrid fitness for binding NBS DNA, 0.301:
QTTY

one-hybrid fitness for binding NBS DNA, 0.395:
QMLT

one-hybrid fitness for binding NBS DNA, 0.736:
RMRR

one-hybrid fitness for binding NBS DNA, 0.327:
QSLT

one-hybrid fitness for binding NBS DNA, 0.522:
QTSS

one-hybrid fitness for binding NBS DNA, 0.451:
QLRY
RRRI

one-hybrid fitness for binding NBS DNA, 0.475:
QKTS

one-hybrid fitness for binding NBS DNA, 0.378:
QIRY

one-hybrid fitness for binding NBS DNA, 0.463:
QMTT

one-hybrid fitness for binding NBS DNA, 0.488:
QHRY

one-hybrid fitness for binding NBS DNA, 0.989:
QHRR

one-hybrid fitness for binding NBS DNA, 0.571:
QHHR

one-hybrid fitness for binding NBS DNA, 0.57:
RYKS

one-hybrid fitness for binding NBS DNA, 0.37:
QHSS

one-hybrid fitness for binding NBS DNA, 0.379:
QATT

one-hybrid fitness for binding NBS DNA, 0.366:
QKFT

one-hybrid fitness for binding NBS DNA, 0.307:
QLTS

one-hybrid fitness for binding NBS DNA, 0.312:
QMPT

one-hybrid fitness for binding NBS DNA, 0.637:
QCRY

one-hybrid fitness for binding NBS DNA, 0.759:
QRTT

one-hybrid fitness for binding NBS DNA, 0.345:
QMDT

one-hybrid fitness for binding NBS DNA, 0.396:
RYKH
QAFY

one-hybrid fitness for binding NBS DNA, 0.262:
QTYY

one-hybrid fitness for binding NBS DNA, 0.393:
QLTT

one-hybrid fitness for binding NBS DNA, 0.277:
QKFS

one-hybrid fitness for binding NBS DNA, 0.364:
QSTS

one-hybrid fitness for binding NBS DNA, 0.468:
RMSR

one-hybrid fitness for binding NBS DNA, 0.248:
QHPR

one-hybrid fitness for binding NBS DNA, 0.56:
QKTT

one-hybrid fitness for binding NBS DNA, 0.543:
QKAT

one-hybrid fitness for binding NBS DNA, 0.392:
QMQT

one-hybrid fitness for binding NBS DNA, 0.424:
RMYR

one-hybrid fitness for binding NBS DNA, 0.253:
RMIR

one-hybrid fitness for binding NBS DNA, 0.566:
QMRY

one-hybrid fitness for binding NBS DNA, 0.223:
QMQY

one-hybrid fitness for binding NBS DNA, 0.497:
QMHT

one-hybrid fitness for binding NBS DNA, 0.309:
RMLS

one-hybrid fitness for binding NBS DNA, 0.402:
QMIT

one-hybrid fitness for binding NBS DNA, 0.572:
KRAT

one-hybrid fitness for binding NBS DNA, 0.457:
QMST

one-hybrid fitness for binding NBS DNA, 0.403:
QMTS
QSTT

one-hybrid fitness for binding NBS DNA, 0.527:
QTLT

one-hybrid fitness for binding NBS DNA, 0.221:
QTSN

one-hybrid fitness for binding NBS DNA, 0.518:
QKRY

one-hybrid fitness for binding NBS DNA, 0.449:
QCSS

one-hybrid fitness for binding NBS DNA, 0.314:
QITT

one-hybrid fitness for binding NBS DNA, 0.363:
QHWR

one-hybrid fitness for binding NBS DNA, 0.503:
RMHR

one-hybrid fitness for binding NBS DNA, 0.411:
RMQR

one-hybrid fitness for binding NBS DNA, 0.36:
QMWT

one-hybrid fitness for binding NBS DNA, 0.79:
QMRT

one-hybrid fitness for binding NBS DNA, 0.376:
QMSS

one-hybrid fitness for binding NBS DNA, 0.372:
QHTS

one-hybrid fitness for binding NBS DNA, 0.685:
QTRY
